# Hits are enriched below; roughly 2.3% of the tested compounds scored in any of these assays.
# GLP1R inv ag – acts as inverse agonist at human GLP-1 receptor; Potency, µM (highest dose often 38.3 µM), inactives show at the highest dose activity change, negative = inhibition, hits mostly inhibitors; P43220; AID 624417; 410,000 compounds, 1.6% hits; HEK293 GLP-1R CRE-luciferase, luminescence, 24 h; GLP-1R form is constitutively active; also: % is scaled to controls: 0 for no effect and ±100 for the full control effect; nearly all actives have a fitted effect of over 55% in size
#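 Using stably transfected HEK293 (constitutively active GLP-1R, cAMP-luciferase reporter), compounds were incubated 24 hr and luciferase measured by luminescence.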
# GLP1R ag – GLP-1 receptor (human) agonism; HEK293 GLP-1R CRE-luciferase, luminescence, 4-6 h; cells express a hypersensitive GLP-1R form; Potency, µM (series often up to 45.6 µM), without a hit: top-dose activation, usual class: activators; AID 624172; 380,000 compounds, 0.007% hits; also: % of control where 0% means no effect
# 12-LOX inh – inhibitors of human 12S-lipoxygenase ALOX12 | P18054 | purified 12hLO, xylenol orange hydroperoxide absorbance | Potency, µM (top dose mostly 108 µM), for inactives: at the top dose activity change, negative = inhibition, hits mostly inhibitors | 580,000 compounds, 1.1% hits | AID 1671190; also: % is scaled to controls: 0 for no effect and ±100 for the full control effect
#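 Purified human 12hLO at 150 nM in 25 mM Hepes, 0.01% Triton X-100, pH 7.0, preincubated 15 min at room temperature with compound. Reaction started with 40 uM arachidonic acid, 30 min at room temperature. Hydroperoxide measured by Fe-xylenol orange, 573/405 nm absorbance ratio.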
# GLS inhibitor – glutaminase GLS (human) inhibition | O94925 | GLS enzymatic activity, qHTS titration | Potency, µM (highest dose often 45.5 µM), without a hit: top-dose activity change, negative = inhibition, actives largely listed as inhibitors | 410,000 compounds, 0.21% hits | AID 624170; also: % is scaled to controls: 0 for no effect and ±100 for the full control effect
# Target sequence (O94925 whole entry, looked up): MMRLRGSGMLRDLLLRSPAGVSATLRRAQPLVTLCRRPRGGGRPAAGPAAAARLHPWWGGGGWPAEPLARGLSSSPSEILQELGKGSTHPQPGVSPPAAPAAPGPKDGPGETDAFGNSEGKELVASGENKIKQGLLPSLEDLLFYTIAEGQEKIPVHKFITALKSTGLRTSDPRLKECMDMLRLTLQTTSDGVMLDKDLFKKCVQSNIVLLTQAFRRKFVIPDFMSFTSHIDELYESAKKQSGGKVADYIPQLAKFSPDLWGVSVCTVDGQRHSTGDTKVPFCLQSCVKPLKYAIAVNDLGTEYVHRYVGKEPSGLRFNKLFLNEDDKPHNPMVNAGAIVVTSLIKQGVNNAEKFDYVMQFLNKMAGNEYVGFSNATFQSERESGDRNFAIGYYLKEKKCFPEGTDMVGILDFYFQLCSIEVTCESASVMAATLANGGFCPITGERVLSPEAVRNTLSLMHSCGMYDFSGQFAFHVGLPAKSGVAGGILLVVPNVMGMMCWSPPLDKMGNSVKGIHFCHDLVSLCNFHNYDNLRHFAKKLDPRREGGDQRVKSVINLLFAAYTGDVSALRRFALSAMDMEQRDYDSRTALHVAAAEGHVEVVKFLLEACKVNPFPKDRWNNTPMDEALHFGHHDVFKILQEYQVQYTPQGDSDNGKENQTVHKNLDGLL
#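 Coupled fluorescence readout: glutamate oxidase/HRP/Amplex Red detect glutamate formed by hKGA from L-glutamine (1 mM solution added). Buffer 45 mM KH2PO4 pH 8.2, 0.02% Tween-20; reads at t0 and 30 min RT.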
# PTHR1 agonist – agonists of human PTHR1 parathyroid hormone receptor; 410,000 compounds, 0.075% hits; HEK293 GP2 PTHR1 cells, GloSensor cAMP luminescence, 1 h; Potency, µM (top dose mostly 115 µM), for inactives: at the top dose activation, most hits filed as activators; AID 743266; Q03431; also: nearly all actives have a fitted effect of over 55% in size
#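 HEK-293-derived GP2 cells expressing PTHR1 and a GloSensor cAMP reporter, 3,000/well, plated overnight, given luciferin plus IBMX (each 0.5 mM as added) for 1 h at 37 °C, then compound for 1 h at 37 °C. Luminescence was read after 15 min at room temperature.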
# GRP78 ERSR act – induces the endoplasmic reticulum stress response in human glioma cells | AID 602332 | Potency, µM, inactives show top-dose activation, actives largely listed as activators | U87-MG GRP78 promoter luciferase reporter, 16 h | 420,000 compounds, 0.02% hits; also: series mostly up to about 76 µM; % of control where 0% means no effect; nearly all actives have a fitted effect of over 35% in size
#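 Stably transfected U87-MG human glioma cells carrying a GRP78-based luminescent sensor were seeded at 1000 cells/well, pin-dosed with compounds and incubated 16 h. Luciferase reagent was then added, and end-point luminescence was read after 10 min at room temperature.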
# An asterisk follows results filed as active; i = inactive; ? = inconclusive; . = no result given; [ ] = dose if it differs, or a comment. Calls follow the shape of the dose curve; as a rule, active = well fitted curve in the direction sought with a large enough effect; inconclusive = small, poorly fitted or top-dose-only effect, or another doubt; inactive = no such curve, though single readings can be large; an effect the other way counts as inactive or inconclusive. Potency is read from the fitted curve at half-maximal effect.
SMILES,GLP1R inv ag,GLP1R ag,12-LOX inh,GLS inhibitor,PTHR1 agonist,GRP78 ERSR act
CC1CCCN(CCCOc2ccc(Cl)cc2Br)C1 (configuration not stated),?,-2%,?,10%,i,3%
N#CCCCN1CCCCC1,.,.,4%,.,.,.
CCn1nc(C)cc1C(=O)N1CCc2c([nH]c3ccccc23)C1c1cc(F)ccc1F (configuration not stated),10µM*,17%,2%,2%,-11%,0%
Cc1cccc(C(=O)NC(=S)Nc2ccc(N3CCOCC3)cc2)c1,24%,1%,45µM*,-11%,-36%,3%
O=[N+]([O-])c1ccccc1/C=N\N1CCN(Cc2ccccc2Cl)CC1,-26%,-1%,140%,3%,-37%,3%
O=C(OCC(=O)C12CC3CC(CC(C3)C1)C2)c1ccc(O)cc1O,11µM*,23%,?,1%,i,5%
COc1ccc(-c2nc(C3CC3)nc3c2CN(C(=O)c2ccccc2F)CC3)cc1,.,.,6%[6.33 µM],.,.,.
CC(C(=O)Nc1cccc(Cl)c1)N1CCN(C(=O)C2CC2)CC1 (configuration not stated),.,.,-16%,.,.,.
Cc1c(C(=O)c2ccc(F)cc2)c2ccccn2c1CCc1ccccn1,10µM*,4%,?,11%,-27%,-6%
CNC(=S)N/N=C(\C)c1ccc2c(c1)OCCO2,?,11%,?,3%,-47%,7%
CCN(CC)CC#CCC(O)(c1ccccc1)c1ccc(Br)cc1 (configuration not stated),10µM*,-6%,-23%,-7%,i,-4%
Oc1c(Br)cc(Cl)cc1C=Nc1ccc(N2CCOCC2)cc1,13%,3%,?,13µM*,-23%,-1%
COC(=O)c1cc(O)cc(OC)c1C(=O)c1c(O)cc(C)cc1O,-6%,-2%,26%,10%,-49%,-6%
CCOc1cc(CNCc2cccs2)cc(Br)c1OCC,10µM*,14%,7%,4%,9%[57.5 µM],-1%
CN1CCC(N(C)S(=O)(=O)c2ccc(NC(=O)COc3cccc(C(F)(F)F)c3)cc2)CC1,11µM*,2%,-1%,1%,i,-1%
CC(C)c1ccc(NC(=O)COc2nnc(-c3cccs3)c(-c3cccs3)n2)cc1,?,-7%,-6%,-11%,i,-5%
C/C=C1\COC(C(=O)NCc2ccccc2)(C(F)(F)F)C=C1C=C(C)C (configuration not stated),10µM*,8%,16%,0%,-16%,-1%
CC(C)(C)NC(=O)C(c1ccc(-c2ccccc2)cc1)n1c(=O)c(-c2ccccc2)nc2ccccc21 (configuration not stated),?,.,1%,.,-5%,.
Cc1ccc(CC(=O)NC(C)c2ccccn2)cc1C (configuration not stated),.,.,33%,.,.,.
O=C(CS(=O)(=O)c1ccccc1)c1ccc(Br)cc1,.,.,-14%,.,.,.
O=C(NCc1ccccc1)c1onc(CSc2ccccc2)c1C(=O)NCC1CC1,3.5µM*,-4%,?,-7%,i,-2%
C=CCn1c(SCC(=O)Nc2ccc(Br)cc2)nc(O)cc1=O,-6%,-3%,3.2µM*,-5%,0%,-1%
COc1ccc(S(=O)(=O)N2CCCCCC2)cc1C(=O)N(C)CC(=O)Nc1ccc(Cl)c(Cl)c1,10µM*,4%,-26%,-11%,-32%,-2%
CC1(C)CCCN(C(=O)N2c3ccccc3Sc3ccccc32)C1,4.5µM*,6%,0%,7%,-23%,-5%
C/C(=N/NS(=O)(=O)c1ccc(Cl)cc1)c1ccncc1,3%,-2%,?,5%,-23%,1%
SMILES,GLP1R inv ag,GLP1R ag,12-LOX inh,GLS inhibitor,PTHR1 agonist,GRP78 ERSR act
O=C(O)Cc1sc(-c2ccccc2Cl)nc1-c1ccccc1,?,-2%,0%,3%,i,-2%
Cc1cccc(C(=O)CC(=O)c2cccc(C)c2)c1,.,.,12%,.,.,.
O=C(Cc1ccc(F)cc1)N1CCN(C(=O)c2nnn3c2COC(c2ccc(Cl)cc2)C3)CC1 (configuration not stated),.,.,29%,.,.,.
CCc1cccc(CC)c1N(COC)C(=O)Cn1c(C)nc2ccccc21,2.2µM*,.,1%,5%,-27%,-12%
CCCCc1cc(=O)oc2cc(OC(C)C(=O)NCCCO)ccc12 (configuration not stated),.,.,3%,.,.,.
Cc1cc(N2C(=O)C(O)=C(C(=O)c3cc4ccccc4o3)C2c2ccc(Br)cc2)no1 (configuration not stated),8%,-4%,40µM*,-13%,-31%,-3%
NC(=S)NN=C(c1ccc(Br)cc1)C1CC1,4µM*,-9%,-4%,64%,-22%,-3%
CN(C)CCn1c2c(c(SCC(=O)Nc3cccc(C(F)(F)F)c3)nc1=O)CCCC2,10µM*,7%,-15%,5%,-9%,-3%
O=C(O)c1ccc(Nc2nc(-c3ccc(Cl)cc3)cs2)cc1O,.,.,10µM*,.,.,.
C/C(=N\NC(=O)c1cccs1)c1ccc(Br)cc1,.,.,8%,.,.,.
O=C(O)c1cc(O)c2ccccc2c1O,.,.,71µM*,.,.,.
Cc1cccc(C)c1NC(=O)Nc1sc2nc3n(c(=O)c2c1C)CCC(C)CC3 (configuration not stated),.,.,-9%,.,.,.
S=C(NCc1ccco1)Nc1ccc(Oc2ccccc2)cc1,?,9%,45µM*,9%,-40%,5%
Cc1ccc2c(Cl)c(C)c(N3CCCCC3)nc2n1,7.1µM*,18%,0%,4%,i,4%
O=C(CCc1ccco1)Nc1ccc(N2CCCC2)cn1,.,.,-16%,.,.,.
